For 21 compounds, growth inhibition results are on record in PubChem BioAssay (NCI).

Assay [1] in a line: NCI Yeast Anticancer Drug Screen. Data for the rad50 strain (AID 155).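 Note: 0% = growth of vehicle-only cultures of the same strain.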 As to conditions: S. cerevisiae rad50 strain growth inhibition; at 50.0 µM; active compounds read high. In short, it runs like this:
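Vehicle-treated cultures provide the reference for the growth inhibition reported for compound-exposed, repair-deficient yeast.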

Assay [2] in a line: NCI Yeast Anticancer Drug Screen. Data for the mec2-1 strain (AID 157). As to conditions: S. cerevisiae mec2-1 strain, at 50.0 µM, active compounds read high. A digest of the protocol: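 Each compound was tested on mec2-1 yeast, a strain altered in DNA damage repair or cell cycle control. Growth inhibition is reported relative to vehicle.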
The nature of assay [3]: NCI Yeast Anticancer Drug Screen. Data for the sgs1 mgt1 strain (AID 161).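 Note: 0% = growth of cultures given vehicle only.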 As to conditions: S. cerevisiae sgs1 mgt1 strain, at 50.0 µM, active compounds read high. In short, it runs like this:
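Read-out: growth inhibition vs vehicle controls. Cells: mutant yeast strain deficient in DNA damage repair.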

A short description of assay [4]: NCI Yeast Anticancer Drug Screen. Data for the cln2 rad14 strain (AID 165).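 Note: 0% = growth equal to vehicle treated cultures.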 As to conditions: S. cerevisiae cln2 rad14 strain, at 50.0 µM, active compounds read high. A digest of the protocol:
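Test compounds were added to cln2 rad14 yeast cultures; inhibition of growth was then determined by comparison with vehicle treatment.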

Assay [5] can be described thus: NCI Yeast Anticancer Drug Screen. Data for the bub3 strain (AID 167). As to conditions: S. cerevisiae bub3 mutant strain, at 50.0 µM, active compounds read high. A digest of the protocol:
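Mutant yeast screening strain plus compound; vehicle-treated cultures serve as the 0% inhibition reference.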

The nature of assay [6]: NCI Yeast Anticancer Drug Screen. Data for the mlh1 rad18 strain (AID 175). As to conditions: S. cerevisiae mlh1 rad18 strain growth inhibition; at 50.0 µM; active compounds read high. In short, it runs like this: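 Inhibition values reflect reduced growth of mutant yeast versus vehicle-treated controls following compound exposure; the mutations affect DNA damage repair.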

This is part of a sample that, as a whole, favours compounds with a hit. Of some 79,000 tested, about 15% had one in any assay. A number with no mark means an inactive call. The source made the active and inactive calls. Cut-off read from the data, not from the text of the source: active = growth inhibition above about 70%; inactive = the rest.

In the case of `N#Cc1c(Cl)cccc1N1CCSCC1`, the growth inhibition in assay [1] is 1.75%; in assay [2], -20.8%; in assay [3] it was 15.3%; in assay [4] it was 18.2%; in assay [5], -0.9%; in assay [6] it was 0.1%.

With `CCCCCCCCCCCCCCCCCCn1cnc2ncnc(Cl)c21`, the growth inhibition in assay [1] was 6.95%; in assay [2], 5.6%; in assay [3], 8.15%; in assay [4] it was 55.3%; in assay [5], 96.5% (active); in assay [6], 32.7%.

Take `O=C(CCc1ccccc1C(=O)O)c1ccccc1O`: the growth inhibition is 0.7% in assay [1]; -9.55% in assay [2]; -3.35% in assay [3]; 17.2% in assay [4]; 5.5% in assay [5]; -7.6% in assay [6].

With `COC1/C=C/OC2(C)Oc3c(C)c(OC(C)=O)c4c(c3C2=O)C(=O)C=C(NC(=O)/C(C)=C\C=C\C(C)C(OC(C)=O)C(C)C(O)C(C)C(OC(C)=O)C1C)C4=O` (stereo unspecified), the growth inhibition is 13.6% in assay [1]; 20.7% in assay [2]; 26.1% in assay [3]; 21.6% in assay [4]; 9.45% in assay [5]; 42.9% in assay [6].

For the compound `O=C(n1[nH]c(=O)n(-c2ccc([N+](=O)[O-])cc2)c1=O)C(Cl)(Cl)Cl`, the growth inhibition is 7.9% in assay [1]; -15.3% in assay [2]; 22.5% in assay [3]; 7.6% in assay [4]; 12.7% in assay [5]; -28.9% in assay [6].

For `Cc1ccc(NC(=O)CC#N)c(C)c1`, the growth inhibition in assay [1] is -11.8%; in assay [2], -10.2%; in assay [3], -17.9%; in assay [4] it was -40.9%; in assay [5], -0.7%; in assay [6] it was 4%.

Take `C#CC(C)(O)CCCCCC` (stereo unspecified): the growth inhibition in assay [1] was 3.7%; in assay [2], 16.4%; in assay [3] it was 12%; in assay [4] it was -4.05%; in assay [5], 35%; in assay [6] it was -7.1%.

In the case of `N#CCCCOc1ccccc1`, the growth inhibition in assay [1] was -14.2%; in assay [2], -13.6%; in assay [3], 16.4%; in assay [4], -6.7%; in assay [5], -2.05%; in assay [6] it was 5.4%.

`CCCCC1(C#Cc2ccccc2)Sc2ccccc2N1C` (stereo unspecified): the growth inhibition in assay [1] is -9.9%; in assay [2] it was -8.45%; in assay [3] it was 9.25%; in assay [4], -21.9%; in assay [5], -7.9%; in assay [6] it was 2.25%.

For the compound `N#Cc1c(-c2ccccc2)c[nH]c1/N=C/N`, the growth inhibition was -17.6% in assay [1]; -16.8% in assay [2]; -9.75% in assay [3]; -10.4% in assay [4]; -10.2% in assay [5]; -6.5% in assay [6].

`CC(CNC(=O)C12CC3CC(CC(C3)C1)C2)NC(=O)C12CC3CC(CC(C3)C1)C2` (stereo unspecified): the growth inhibition in assay [1] is 6.45%; in assay [2], 11%; in assay [3] it was -27.4%; in assay [4], 7.85%; in assay [5], -11.8%; in assay [6], 14.3%.

For the compound `O=[N+]([O-])c1ccc(N/N=C2\CCC3CC23)c([N+](=O)[O-])c1` (stereo unspecified), the growth inhibition was 1% in assay [1]; -15.2% in assay [2]; -2.15% in assay [3]; -1.35% in assay [4]; -0.55% in assay [5]; -21.9% in assay [6].

Consider `C1COCCN1.C1COCCN1.N.N.[Cl-].[Pt+2]`, for which the growth inhibition was -9.5% in assay [1]; -5.4% in assay [2]; -38.1% in assay [3]; -14.2% in assay [4]; -2.45% in assay [5]; -14.8% in assay [6].

In the case of `COc1ccc(C2C(N)=NCC2c2ccccn2)cc1` (stereo unspecified), the growth inhibition is -21.9% in assay [1]; -17.6% in assay [2]; -12.4% in assay [3]; 16.1% in assay [4]; -9.55% in assay [5]; -12.3% in assay [6].

For the compound `CC1CC[N-]C(N)N1.CC1CC[N-]C(N)N1.[Cl][Pd][Cl]` (stereo unspecified), the growth inhibition was -3.5% in assay [1]; -0.4% in assay [2]; 6.75% in assay [3]; -34.4% in assay [4]; -0.15% in assay [5]; -7.1% in assay [6].

As to `CC[N+]1(C)CCC(CN2c3ccccc3Sc3ccccc32)C1` (stereo unspecified), the growth inhibition in assay [1] is 31.4%; in assay [2] it was 22.6%; in assay [3], 38.5%; in assay [4] it was -2.65%; in assay [5], 6%; in assay [6] it was 43.3%.

Consider `N#Cc1c(-c2ccco2)cc(-c2ccc(N)cc2)[nH]c1=O`, for which the growth inhibition in assay [1] is -0.6%; in assay [2] it was 4.7%; in assay [3], 17.7%; in assay [4], 15.8%; in assay [5], -8.9%; in assay [6] it was 6.9%.

For the compound `[O]=[W](=[O])([OH])[OH]`, the growth inhibition is -11.3% in assay [1]; -13.2% in assay [2]; -15.4% in assay [3]; 11.7% in assay [4]; -11.6% in assay [5]; -17.5% in assay [6].

As to `O=C(O)c1ccccc1Nc1ccccc1`, the growth inhibition is 5.75% in assay [1]; -22.1% in assay [2]; 3.8% in assay [3]; -22.4% in assay [4]; -0.75% in assay [5]; -10% in assay [6].

Take `CCN(CC)CC1(CC)COC(c2ccccc2)(c2ccccc2)OC1`: the growth inhibition in assay [1] is -3.3%; in assay [2], -21.4%; in assay [3], -18.6%; in assay [4], -26.3%; in assay [5], -14.2%; in assay [6], -34.5%.

For `C/C(N=NC(=S)N1CCCC1)=C1\C=CC=CN1O`, the growth inhibition is 5.45% in assay [1]; -8.35% in assay [2]; 15.4% in assay [3]; -5.6% in assay [4]; 7.95% in assay [5]; 22.9% in assay [6].
